Screening results (PubChem BioAssay)
In the library only some 12% were active in any assay of this set; here they are far more common.
L major viab: inhibitors of Leishmania major promastigote growth | Leishmania major promastigotes, resazurin fluorescence viability | inhibition, % at 10 µM | 200,000 tested, 9% active; in the data active = inhibition above about 50%;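 also: promastigotes grown with compound for 44 hours at 28 °C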
ROMK mod: modulates human ROMK potassium channel activity; Tet-inducible ROMK, thallium flux fluorescence; actives lie on both sides; B-score at 10 µM; 130,000 tested, 2% active;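 active = signal ratio slope over the read window, or its plate-corrected B-score, at least 3 SD from the plate mean, either direction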;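 also: B-score of the F/F0 ratio slope over 7 to 12 s after thallium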
KCC2 mod: modulates chloride dependent transport by human KCC2; B-score of Tl+ flux slope (higher = more flux/activation; lower = inhibition) at 10 µM; KCC2 cells, thallium flux FluoZin-2 fluorescence; 190,000 tested, 2.2% active; Q9H2X9;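 active = thallium flux slope and its plate-corrected score both differing from the plate sample mean at a set confidence after two filtering rounds, in either direction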;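 also: slope of fluorescence scaled to starting intensity during 10 to 20 s after thallium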
Insulin prom inh: TRM-6 insulin promoter activity inhibition; TRM-6 cells (human fetal islet line), insulin promoter-eGFP reporter, imaging; reporter expression induced with tamoxifen; inhibition, % at 2 µM; 130,000 tested, 0.9% active;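 active = inhibition above the mean plus 3 SD, with well images judged a real hit on visual review, cut at about 60% in these data, passing the limit was not always enough; inconclusive = inhibition over the cutoff but images rejected on review; inactive = inhibition not above the cutoff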
Ins promoter up: MIN6 insulin promoter up-regulation; MIN6 insulin promoter-GFP reporter, high-content imaging; hits give high values; z-score at 5 µM; 190,000 tested, 0.3% active; AID 1625;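 active = z-score above 3 at 5 µM with at least 500 cells counted in the well; inconclusive = wells under 500 cells, flagged as cytotoxic or low count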
WT yeast gro inh: growth inhibition of WT yeast, mitochondrial fusion screen | inhibition, % at 10 µM | 190,000 tested, 2.1% active | AID 1362 | mitochondrial fusion phenotypic screen, WT strain; in the data active = inhibition above about 58%; tested in S. cerevisiae
KCC2 secondary: KCC2 (human) modulation, secondary assay; shares compounds with KCC2 mod; HEK293-KCC2, thallium flux, FluoZin2 fluorescence; hits give high values; normalised thallium flux (F/F0 slope) at 10 µM; 3,700 tested, 15% active; AID 1713;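 active = thallium flux slope above the same plate's solvent-only control mean plus 3 SD; inconclusive = the two replicate wells disagree; inactive = no significant difference from solvent-only control wells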
KCC2 bumet counter: thallium flux persisting under bumetanide in KCC2 cells, counter-screen secondary assay | shares compounds with KCC2 mod | HEK293-KCC2 + bumetanide/ouabain, thallium flux FluoZin2; hits give high values | normalized thallium flux at 10 µM | 3,700 tested, 49% active;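 active = thallium entry rate above the same plate's blocked-transporter control wells by more than 3 SD; inconclusive = the two repeat wells disagree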;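 also: raw slope of fluorescence over initial fluorescence between 10 and 20 s after thallium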
KCC2 secondary2: confirmation of human KCC2 transport modulators; shares compounds with KCC2 mod; HEK293-KCC2, thallium flux FluoZin2 fluorescence; actives lie on both sides; F/F0 rise rate, 10–20 s post-thallium; normalized thallium flux at 10 µM; 3,700 tested, 23% active;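 active = thallium flux slope more than 3 SD above or below the plate's solvent-only control mean, mostly below; inconclusive = the two repeat wells disagreed; inactive = no significant shift from solvent-only controls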;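 also: raw slope with 0.1% DMSO as baseline and bumetanide as block control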
HEK counter1: acts in parental HEK cells, KCC2 counter-screen; shares compounds with KCC2 mod; HEK293 parental cells, thallium flux FluoZin2, ouabain; baseline-ratio fluorescence slope, 10–20 s after thallium; thallium flux rate (normalised fluorescence) at 10 µM; 3,700 tested, 46% active;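 active = thallium flux rate significantly above the same plate's solvent-only control wells, beyond their mean plus 3 SD; inconclusive = the two replicate wells gave conflicting results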
KCC2 retest ouab: confirmation of human KCC2 modulators with ouabain; shares compounds with KCC2 mod; HEK293-KCC2, thallium flux FluoZin2 fluorescence; bidirectional: low = inhibitor, high = activator; raw Tl+ flux slope (below DMSO = inhibition, above = activation) at 10 µM; 3,700 tested, 48% active; AID 1717;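 active = thallium flux slope beyond 3 SD from same-plate DMSO control mean in most replicates, usually higher, sometimes lower; inconclusive = repeat tests gave conflicting results; inactive = no significant difference from controls in most replicates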;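 also: slope of initial-normalized fluorescence between seconds 10 and 20 after thallium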
HEK counter2: parental HEK flux effect, counter-screen 2; shares compounds with KCC2 mod; HEK293 parental, thallium flux FluoZin-2 fluorescence slope; thallium flux slope at 10 µM; 3,700 tested, 33% active;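 active = thallium flux slope above the same plate's solvent-control mean plus 3 SD in both duplicate wells; inconclusive = duplicate wells that disagreed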;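 also: run without ouabain in cells lacking the KCC2 cotransporter; slope of fluorescence scaled to its starting value between 10 and 20 s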
* hit, by the source's call.

For O=C(O)CC/C(=C\c1ccc(Cl)c([N+](=O)[O-])c1)c1nc2ccccc2s1 the results were L major viab -5, ROMK mod -1.8, KCC2 mod -7.1*, Ins promoter up 0.01, WT yeast gro inh -35, KCC2 secondary 0.0072, KCC2 bumet counter 0.0072, KCC2 secondary2 inconclusive, HEK counter1 0.0058*, KCC2 retest ouab inconclusive and HEK counter2 0.009.
COc1ccc(N(CC(=O)Nc2ccc(OC)cc2OC)S(=O)(=O)c2ccccc2)cc1 was read as L major viab 23, ROMK mod -1.8, KCC2 mod -1.8, Insulin prom inh -7, Ins promoter up -0.58 and WT yeast gro inh 5.
Screening CC(C)CNS(=O)(=O)c1ccc(S(=O)(=O)NC2CCOC(C)(C)C2)cc1 (stereo not given) returned L major viab -1, KCC2 mod 0.41 and Insulin prom inh -231.
For FC(F)Oc1ccc(NC(=S)NCc2cccnc2)cc1 the results were L major viab 7, ROMK mod 0.32, KCC2 mod 0.17, Insulin prom inh 3, Ins promoter up 1.1 and WT yeast gro inh -6.
`CCOC(=O)C1=C(c2ccccc2)NC(SC)=C(C#N)C1c1cccnc1` (stereo not given) gave L major viab 39, ROMK mod -0.12, KCC2 mod -0.76, Insulin prom inh -60, Ins promoter up -1.2 and WT yeast gro inh -4.
`Cc1ccccc1-n1c(-c2csc3ccccc23)n[nH]c1=S` gave L major viab -3, ROMK mod 0.073, KCC2 mod 15*, Insulin prom inh 13, Ins promoter up -0.1, WT yeast gro inh 31, KCC2 secondary 0.016*, KCC2 bumet counter 0.045*, KCC2 secondary2 0.031, HEK counter1 0.015*, KCC2 retest ouab 0.043* and HEK counter2 inconclusive.
Screening O=C(NCc1ccccn1)c1ccc2c(c1)N(Cc1ccccc1)CCS2 returned KCC2 mod -1.9 and Ins promoter up 0.42.
`O=C(O)c1ccc2c(c1)C1C=CCC1C(c1ccncc1)N2` (stereo not given) gave KCC2 mod 1.4 and Ins promoter up -0.02.
Screening O=C1/C(=C/c2cccs2)SC(=S)N1NS(=O)(=O)c1ccccc1 returned ROMK mod 0.88, KCC2 mod 8.8*, Ins promoter up 0.27, KCC2 secondary 0.014*, KCC2 bumet counter 0.029*, KCC2 secondary2 0.036, HEK counter1 0.016*, KCC2 retest ouab 0.026 and HEK counter2 0.014*.
`CN(C)CCCN(C(=O)COc1ccccc1)c1nc2ccc(F)cc2s1` gave L major viab -1, ROMK mod 0.78, KCC2 mod 0.042, Ins promoter up 0.87 and WT yeast gro inh -13.
Screening O=C(Nc1ccccc1F)c1ccc(CSc2ccccc2)o1 returned L major viab -5, KCC2 mod -5.1*, Ins promoter up -0.34, WT yeast gro inh 40, KCC2 secondary 0.0087, KCC2 bumet counter 0.0058, KCC2 secondary2 0.025*, HEK counter1 0.006, KCC2 retest ouab 0.013* and HEK counter2 0.0091.
Cc1csc(SCCn2c(N3CCCC3)nc3c2c(=O)[nH]c(=O)n3C)n1 was read as L major viab 1, KCC2 mod 0.7, Insulin prom inh -49, Ins promoter up -0.49 and WT yeast gro inh -16.
`N#Cc1cc(-c2ccccc2)cnc1Sc1ccccc1` gave L major viab 0, KCC2 mod 0.067 and WT yeast gro inh 33.
Screening CCCN1CCC(NCc2cn(C)nc2-c2ccc(Oc3ccccc3)cc2)CC1 returned KCC2 mod 0.066 and Ins promoter up -0.17.
`O=C(COc1ccc(-c2ccccc2)cc1)N1CCN(C(=O)c2cccnc2)CC1` gave L major viab -5, KCC2 mod -1.2, Insulin prom inh -39, Ins promoter up -0.5 and WT yeast gro inh 6.
`CCc1cc(C(=O)NNC(=O)CCl)sc1C` gave L major viab 14, ROMK mod 0.36, KCC2 mod -0.67, Ins promoter up 1.1 and WT yeast gro inh -3.
`N#C/C(=C(/O)c1ccc(F)cc1)c1nc2ccccc2s1` gave L major viab -2, ROMK mod 1.3, KCC2 mod -4.8*, Insulin prom inh 40, Ins promoter up -0.04, WT yeast gro inh 6, KCC2 secondary 0.0073, KCC2 bumet counter 0.0058, KCC2 secondary2 0.032, HEK counter1 0.0059*, KCC2 retest ouab 0.016* and HEK counter2 0.0096.
`N=C1SCC(=O)N1c1ncc(Cc2ccccc2Cl)s1` gave L major viab 2, ROMK mod -0.093, KCC2 mod 11*, Ins promoter up 0.32, WT yeast gro inh 52, KCC2 secondary 0.011, KCC2 bumet counter 0.019*, KCC2 secondary2 0.03, HEK counter1 0.014*, KCC2 retest ouab inconclusive and HEK counter2 0.011.
Screening Cc1ccc(C(=O)CSc2nnc(COc3cccc4cccnc34)o2)cc1 returned L major viab -9, ROMK mod -1.2, KCC2 mod -4*, Ins promoter up 0.51, WT yeast gro inh -7, KCC2 secondary inconclusive, KCC2 bumet counter inconclusive, KCC2 secondary2 inconclusive, HEK counter1 0.0069, KCC2 retest ouab 0.014 and HEK counter2 0.01.
`CC(C)n1c(CSCc2ccc(Cl)cc2Cl)n[nH]c1=S` gave L major viab 6, ROMK mod 0.42, KCC2 mod 9.3*, Ins promoter up -0.16, WT yeast gro inh 65*, KCC2 secondary 0.01, KCC2 bumet counter 0.083*, KCC2 secondary2 0.034, HEK counter1 0.028*, KCC2 retest ouab 0.053* and HEK counter2 0.013*.
For O=C(Nc1cc(S(=O)(=O)Nc2ccc(Cl)cc2)ccc1O)c1ccc(S(=O)(=O)N2CCCCCC2)cc1 the results were L major viab 4, ROMK mod -0.064, KCC2 mod 0.0042, Ins promoter up 1.6 and WT yeast gro inh 1.
